# Reference: PubChem BioAssay (Tox21)
# Values joined by “and” are separate entries in the source; they are usually repeats but may differ in a detail not shown here. Equal entries are not always repeated. Results filed as inconclusive are left out. Where a call stands in place of a potency, no number is given. Some structures have more than one record in an assay (separate samples or runs), and their calls can disagree. Active and inactive are the calls of the source. Unless noted, calls come from the whole dose curve; as a rule, active = well fitted curve in the direction sought with a large enough effect in the repeat runs; inconclusive = weak or mixed curves; inactive = no such curve, though single readings can be large; an effect the other way counts as inactive or inconclusive.
# Columns and labels:
# [1] = target: Thyrotropin-releasing hormone receptor (Homo sapiens) (UniProt P34981); test: qHTS assay to identify small molecule agonists of the thyrotropin-releasing hormone receptor (TRHR) signaling pathway (AID 1346891; calls by dose curve; note: series mostly up to about 58 µM)
# Summary of the method: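 Screening of agonists relied on calcium signalling in HEK293 cells expressing human TRHR: dye loading 2 h at 37 °C preceded compound addition and a 3-min fluorescence time course.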
# [2] = Human pregnane X receptor (PXR) small molecule agonists, qHTS cell viability counter screen (AID 1346977); note: nearly all actives have a fitted effect of over 50% in size
# Summary of the method: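 Tox21 qHTS format; PXR-Luc HepG2, 2,000/well, charcoal-stripped FBS 5%. Cpd exposure 24hr. Read: CellTiter-Fluor fluorescence, multiplexed with luciferase.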
# [3] = Caspase-3/7 induction in HepG2 cells by small molecules, qHTS assay (AID 1346978); note: nearly all actives have a fitted effect of over 15% in size
# Summary of the method: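 Caspase-3/7 induction was measured by Caspase-Glo 3/7 luminescence (30 min, room temperature) after a 17 hr compound exposure of wild-type HepG2 cells seeded at 2,000 per well and pre-incubated 5 hr.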
# [4] = Caspase-3/7 induction in CHO-K1 cells by small molecules, qHTS cell viability counter screen (AID 1346979); note: nearly all actives have a fitted effect of over 35% in size; note: potency is the fitted concentration of half-maximal effect
# Summary of the method: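 CellTiter-Fluor viability check, qHTS format: wild-type CHO-K1, 16hr compound treatment, 1hr reagent incubation, fluorescence read.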
# [5] = Caspase-3/7 induction in CHO-K1 cells by small molecules, qHTS assay (AID 1346980); note: nearly all actives have a fitted effect of over 15% in size
# Summary of the method: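 Luminescent Caspase-Glo 3/7 read (30min, room temperature) quantified apoptosis induction. Cells were wild-type CHO-K1, treated with compound for 17hr at 37 C and 5% CO2.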
# [6] = Caspase-3/7 induction in HepG2 cells by small molecules, qHTS cell viability counter screen (AID 1346981); note: series mostly up to about 92 µM; nearly all actives have a fitted effect of over 30% in size
# Summary of the method: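 Wild-type HepG2 cells (2,000/well) were allowed to settle for 5 hr at 37 C, 5% CO2, then dosed with compounds in DMSO by pin transfer. After 16 hr at 37 C, CellTiter-Fluor was added and fluorescence read 1 hr later.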
# [7] = target: Nuclear receptor subfamily 1 group I member 2 (Homo sapiens) (UniProt O75469); test: Human pregnane X receptor (PXR) small molecule agonists, qHTS assay (AID 1346982); note: nearly all actives have a fitted effect of over 35% in size; note: potency is the fitted concentration of half-maximal effect
# Summary of the method: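 PXR-Luc HepG2 cells (CYP3A4 promoter-driven luciferase) were seeded in medium with 5% charcoal-stripped FBS, left 5 hr at 37 C, then exposed to compounds in DMSO for 24 hr. Luminescence was read after ONE-Glo addition.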
# [8] = target: Acetylcholinesterase (Homo sapiens) (UniProt P22303); test: Acetylcholinesterase (AChE) small molecule antagonists: colormetric cell-based qHTS assay (AID 1347395; calls by dose curve; note: nearly all actives have a fitted effect of over 30% in size)
# Summary of the method: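 AChE inhibition read colorimetrically via DTNB–thiocholine in SH-SY5Y cells. Compound 30 min, substrate 90 min, both 37 C.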
# [9] = target: Acetylcholinesterase (Homo sapiens) (UniProt P22303); test: Acetylcholinesterase (AChE) small molecule antagonists: enzyme-based qHTS assay (AID 1347397; calls by dose curve; note: nearly all actives have a fitted effect of over 55% in size); conditions: Potency: AChE enzyme activity inhibition
# Summary of the method: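 Absorbance-based detection of thiocholine with DTNB served as the read-out. Recombinant human AChE was exposed to compound for 30 min at RT before a 10 min RT incubation with acetylthiocholine.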
# [10] = target: Acetylcholinesterase (Homo sapiens) (UniProt P22303); test: Acetylcholinesterase (AChE) small molecule antagonists: fluorescence cell-based qHTS assay (AID 1347398; calls by dose curve; note: nearly all actives have a fitted effect of over 50% in size); conditions: Potency: AChE activity
# Summary of the method: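 Fluorimetric cell-based assay: intact SH-SY5Y cells, 30 min compound preincubation at 37 C, acetylthiocholine substrate with thiol probe Thiolite Green, 40 min RT development, fluorescence 490/520 nm.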
# [11] = target: Cytochrome P450 2D6 (Homo sapiens) (UniProt P10635); test: Cytochrome P450 Family 2 Subfamily D Member 6 (CYP2D6) small molecule antagonists: luciferase reporter qHTS assay (AID 1671196); note: nearly all actives have a fitted effect of over 50% in size; note: potency is the fitted concentration of half-maximal effect
# Summary of the method: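 CYP2D6 enzyme–substrate mix was held with compound for 10 min at room temperature, then NADPH regeneration solution was added and the reaction ran 1 h at room temperature. Luciferin product was detected by luminescence after 20 min with detection reagent.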
# [12] = target: Cytochrome P450 2C19 (Homo sapiens) (UniProt P33261); test: Cytochrome P450 Family 2 Subfamily C Member 19 (CYP2C19) small molecule antagonists: luciferase reporter qHTS assay (AID 1671197); note: nearly all actives have a fitted effect of over 65% in size; note: potency is the fitted concentration of half-maximal effect
# Summary of the method: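 P450-Glo CYP2C19 system: enzyme-substrate mix with compound 10 min at room temperature, then NADPH regeneration solution, 1 h at 37C. Proluciferin-to-luciferin conversion detected by luminescence after 20 min with detection reagent; ketoconazole as positive control.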
# [13] = target: Cytochrome P450 2C9 (Homo sapiens) (UniProt P11712); test: Cytochrome P450 Family 2 Subfamily C Member 9 (CYP2C9) small molecule antagonists: luciferase reporter qHTS assay (AID 1671198); note: series mostly up to about 120 µM; nearly all actives have a fitted effect of over 50% in size
# Summary of the method: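 Enzyme-substrate mix preincubated with compound 10 min at room temperature; reaction started with NADPH regeneration solution, 1 h 37C. Luminescent luciferin product read after 20 min detection reagent.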
# [14] = target: Cytochrome P450 1A2 (Homo sapiens) (UniProt P05177); test: Cytochrome P450 Family 1 Subfamily A Member 2 (CYP1A2) small molecule antagonists: luciferase reporter qHTS assay (AID 1671199); note: nearly all actives have a fitted effect of over 50% in size; note: potency is the fitted concentration of half-maximal effect
# Summary of the method: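 Human CYP1A2 activity measured with a P450-Glo proluciferin substrate; compounds in DMSO preincubated 10 min at room temperature with enzyme-substrate mix, then NADPH regeneration system added for 1 h. Luciferin detection reagent, 20 min, luminescence read.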
# [15] = target: Voltage-gated inwardly rectifying potassium channel KCNH2 (Homo sapiens) (UniProt Q12809); test: Human Ether-a-go-go-Related Gene (hERG) channel small molecule antagonists: fluorescence cell-based qHTS assay (AID 1671200)
# Summary of the method: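 Kinetic two-minute fluorescence traces, sampled at 1 s, were collected following thallium stimulus of U2OS cells (1000 per well) that had been cultured overnight at 37 C and loaded with FluxOR II.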
# [16] = target: Cytochrome P450 3A4 (Homo sapiens) (UniProt P08684); test: Cytochrome P450 Family 3 Subfamily A Member 4 (CYP3A4) small molecule antagonists: luciferase reporter qHTS assay (AID 1671201); note: nearly all actives have a fitted effect of over 50% in size; note: potency is the fitted concentration of half-maximal effect
# Summary of the method: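 Proluciferin-to-luciferin conversion by CYP3A4, NADPH-regenerated, 1 h RT; luminescence read as RLU. Ketoconazole as control.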
# [17] = target: Acetylcholinesterase (Homo sapiens) (UniProt P22303); test: Acetylcholinesterase (AChE) small molecule antagonists: enzyme-based qHTS assay with human liver microsomes (AID 1347399; calls by dose curve; note: nearly all actives have a fitted effect of over 60% in size); conditions: Potency: qHTS inhibition
# Summary of the method: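 Recombinant human AChE (50 mU/mL in the enzyme mix) and human liver microsomes (0.25 mg/mL final) were preincubated with compound and NADPH (0.25 mg/mL final) for 30 min at 37 C. Acetylthiocholine/DTNB was then added; thiocholine was read colorimetrically after 10 min at room temperature.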
# Chain of Cytochrome P450 1A2 (Homo sapiens) (P05177 whole entry, looked up): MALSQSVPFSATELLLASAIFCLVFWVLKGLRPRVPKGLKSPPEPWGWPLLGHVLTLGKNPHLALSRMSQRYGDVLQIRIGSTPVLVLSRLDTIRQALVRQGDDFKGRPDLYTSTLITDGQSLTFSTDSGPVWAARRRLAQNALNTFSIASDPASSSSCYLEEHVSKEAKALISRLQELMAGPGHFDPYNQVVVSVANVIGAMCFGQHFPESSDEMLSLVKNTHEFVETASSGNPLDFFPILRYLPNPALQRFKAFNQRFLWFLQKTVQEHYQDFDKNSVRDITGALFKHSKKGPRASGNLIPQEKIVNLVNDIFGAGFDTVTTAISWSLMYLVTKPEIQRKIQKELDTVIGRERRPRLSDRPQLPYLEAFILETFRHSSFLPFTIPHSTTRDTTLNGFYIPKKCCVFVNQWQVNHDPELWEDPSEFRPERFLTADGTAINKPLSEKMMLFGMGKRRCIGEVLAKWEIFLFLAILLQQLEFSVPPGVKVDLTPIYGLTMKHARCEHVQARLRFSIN
# Chain of Thyrotropin-releasing hormone receptor (Homo sapiens) (P34981 whole entry, looked up): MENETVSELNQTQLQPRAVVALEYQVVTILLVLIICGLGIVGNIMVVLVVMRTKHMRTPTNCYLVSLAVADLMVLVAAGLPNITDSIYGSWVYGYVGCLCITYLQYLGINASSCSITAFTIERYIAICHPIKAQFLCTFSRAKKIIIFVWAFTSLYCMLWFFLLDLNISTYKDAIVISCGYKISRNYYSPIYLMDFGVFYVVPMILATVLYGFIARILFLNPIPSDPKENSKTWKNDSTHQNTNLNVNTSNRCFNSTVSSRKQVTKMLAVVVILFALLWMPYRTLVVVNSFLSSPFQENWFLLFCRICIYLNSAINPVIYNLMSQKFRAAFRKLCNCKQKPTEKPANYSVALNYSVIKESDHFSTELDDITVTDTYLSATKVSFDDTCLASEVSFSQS
# Chain of Cytochrome P450 2C19 (Homo sapiens) (P33261 whole entry, looked up): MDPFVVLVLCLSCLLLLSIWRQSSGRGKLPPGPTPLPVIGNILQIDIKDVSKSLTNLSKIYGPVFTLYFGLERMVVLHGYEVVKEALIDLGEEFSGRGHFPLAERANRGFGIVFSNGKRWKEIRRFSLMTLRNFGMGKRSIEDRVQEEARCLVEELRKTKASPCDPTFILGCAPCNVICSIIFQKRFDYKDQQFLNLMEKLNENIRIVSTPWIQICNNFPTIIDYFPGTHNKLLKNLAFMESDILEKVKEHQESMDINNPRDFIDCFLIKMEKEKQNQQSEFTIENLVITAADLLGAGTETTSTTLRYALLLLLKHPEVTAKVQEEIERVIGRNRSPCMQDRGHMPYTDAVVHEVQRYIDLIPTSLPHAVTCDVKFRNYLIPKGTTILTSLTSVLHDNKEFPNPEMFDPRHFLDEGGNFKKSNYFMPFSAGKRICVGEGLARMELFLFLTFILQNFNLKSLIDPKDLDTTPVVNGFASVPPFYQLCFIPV
# Chain of Voltage-gated inwardly rectifying potassium channel KCNH2 (Homo sapiens) (Q12809 whole entry, looked up): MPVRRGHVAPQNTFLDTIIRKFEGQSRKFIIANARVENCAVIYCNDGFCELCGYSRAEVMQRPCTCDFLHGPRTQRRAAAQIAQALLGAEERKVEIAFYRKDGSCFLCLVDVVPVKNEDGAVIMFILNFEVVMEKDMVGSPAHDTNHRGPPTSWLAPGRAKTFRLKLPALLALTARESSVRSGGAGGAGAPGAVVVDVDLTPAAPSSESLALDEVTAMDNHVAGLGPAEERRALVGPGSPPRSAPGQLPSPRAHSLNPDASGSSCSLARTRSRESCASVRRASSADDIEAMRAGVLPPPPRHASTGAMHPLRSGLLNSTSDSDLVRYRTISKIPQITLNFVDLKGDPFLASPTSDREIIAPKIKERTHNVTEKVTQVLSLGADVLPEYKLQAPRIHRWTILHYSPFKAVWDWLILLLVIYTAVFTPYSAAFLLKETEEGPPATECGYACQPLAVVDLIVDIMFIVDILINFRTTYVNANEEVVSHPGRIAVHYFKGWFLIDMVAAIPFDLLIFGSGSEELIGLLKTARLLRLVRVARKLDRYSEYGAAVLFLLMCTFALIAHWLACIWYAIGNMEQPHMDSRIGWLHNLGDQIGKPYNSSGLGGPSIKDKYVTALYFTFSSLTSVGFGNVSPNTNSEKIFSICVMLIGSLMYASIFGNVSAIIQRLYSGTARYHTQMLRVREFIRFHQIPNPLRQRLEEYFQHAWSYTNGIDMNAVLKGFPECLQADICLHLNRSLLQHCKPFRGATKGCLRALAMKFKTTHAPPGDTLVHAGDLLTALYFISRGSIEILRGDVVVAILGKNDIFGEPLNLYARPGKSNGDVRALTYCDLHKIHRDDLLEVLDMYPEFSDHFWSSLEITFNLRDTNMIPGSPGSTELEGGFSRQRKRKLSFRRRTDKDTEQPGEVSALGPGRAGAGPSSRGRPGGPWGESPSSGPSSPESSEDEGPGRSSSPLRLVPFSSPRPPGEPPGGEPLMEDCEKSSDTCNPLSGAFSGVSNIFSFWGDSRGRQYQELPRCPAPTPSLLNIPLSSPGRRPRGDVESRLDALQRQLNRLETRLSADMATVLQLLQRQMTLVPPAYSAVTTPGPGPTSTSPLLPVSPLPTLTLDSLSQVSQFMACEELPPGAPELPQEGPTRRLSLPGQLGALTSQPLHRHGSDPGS
# Chain of Cytochrome P450 3A4 (Homo sapiens) (P08684 whole entry, looked up): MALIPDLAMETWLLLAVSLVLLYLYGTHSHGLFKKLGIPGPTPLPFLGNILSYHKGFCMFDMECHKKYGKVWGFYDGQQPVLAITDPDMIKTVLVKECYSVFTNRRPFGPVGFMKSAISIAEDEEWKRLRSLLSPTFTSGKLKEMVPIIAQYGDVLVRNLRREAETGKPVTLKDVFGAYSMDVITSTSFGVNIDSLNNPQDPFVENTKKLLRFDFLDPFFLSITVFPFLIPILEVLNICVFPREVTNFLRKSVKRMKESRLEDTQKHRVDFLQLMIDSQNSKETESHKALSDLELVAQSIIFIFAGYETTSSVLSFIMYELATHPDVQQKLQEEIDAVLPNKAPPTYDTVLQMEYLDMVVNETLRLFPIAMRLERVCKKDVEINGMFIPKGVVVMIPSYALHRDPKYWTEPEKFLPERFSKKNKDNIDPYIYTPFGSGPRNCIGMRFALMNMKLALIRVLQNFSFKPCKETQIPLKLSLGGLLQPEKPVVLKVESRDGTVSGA
# Chain of Cytochrome P450 2C9 (Homo sapiens) (P11712 whole entry, looked up): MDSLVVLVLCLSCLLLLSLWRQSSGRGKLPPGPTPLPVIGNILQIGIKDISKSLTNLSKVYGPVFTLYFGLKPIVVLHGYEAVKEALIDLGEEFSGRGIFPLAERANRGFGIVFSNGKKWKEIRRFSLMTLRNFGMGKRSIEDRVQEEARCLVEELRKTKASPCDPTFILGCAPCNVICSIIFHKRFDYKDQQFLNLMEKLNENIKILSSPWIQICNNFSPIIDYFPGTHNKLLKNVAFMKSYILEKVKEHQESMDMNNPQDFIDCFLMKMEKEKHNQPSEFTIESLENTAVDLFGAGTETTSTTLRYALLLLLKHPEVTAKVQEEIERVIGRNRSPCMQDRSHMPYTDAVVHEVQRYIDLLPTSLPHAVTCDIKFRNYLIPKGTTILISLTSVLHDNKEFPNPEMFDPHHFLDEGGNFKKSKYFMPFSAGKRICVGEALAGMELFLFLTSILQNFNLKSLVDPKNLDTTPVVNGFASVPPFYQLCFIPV
# Chain of Cytochrome P450 2D6 (Homo sapiens) (P10635 whole entry, looked up): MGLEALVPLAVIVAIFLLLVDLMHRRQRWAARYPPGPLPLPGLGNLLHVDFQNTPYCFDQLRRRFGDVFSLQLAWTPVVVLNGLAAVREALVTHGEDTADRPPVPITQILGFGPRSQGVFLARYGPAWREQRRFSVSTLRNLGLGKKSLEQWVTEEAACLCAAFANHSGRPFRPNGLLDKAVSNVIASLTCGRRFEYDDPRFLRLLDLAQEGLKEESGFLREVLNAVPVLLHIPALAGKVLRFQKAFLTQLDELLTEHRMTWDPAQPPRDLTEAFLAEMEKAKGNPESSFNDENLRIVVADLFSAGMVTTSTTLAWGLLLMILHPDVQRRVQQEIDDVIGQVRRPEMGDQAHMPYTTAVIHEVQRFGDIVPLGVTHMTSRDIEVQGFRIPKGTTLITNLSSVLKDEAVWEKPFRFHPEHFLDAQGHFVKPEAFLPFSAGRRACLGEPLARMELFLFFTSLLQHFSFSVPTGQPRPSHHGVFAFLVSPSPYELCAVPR
# Chain of Acetylcholinesterase (Homo sapiens) (P22303 whole entry, looked up): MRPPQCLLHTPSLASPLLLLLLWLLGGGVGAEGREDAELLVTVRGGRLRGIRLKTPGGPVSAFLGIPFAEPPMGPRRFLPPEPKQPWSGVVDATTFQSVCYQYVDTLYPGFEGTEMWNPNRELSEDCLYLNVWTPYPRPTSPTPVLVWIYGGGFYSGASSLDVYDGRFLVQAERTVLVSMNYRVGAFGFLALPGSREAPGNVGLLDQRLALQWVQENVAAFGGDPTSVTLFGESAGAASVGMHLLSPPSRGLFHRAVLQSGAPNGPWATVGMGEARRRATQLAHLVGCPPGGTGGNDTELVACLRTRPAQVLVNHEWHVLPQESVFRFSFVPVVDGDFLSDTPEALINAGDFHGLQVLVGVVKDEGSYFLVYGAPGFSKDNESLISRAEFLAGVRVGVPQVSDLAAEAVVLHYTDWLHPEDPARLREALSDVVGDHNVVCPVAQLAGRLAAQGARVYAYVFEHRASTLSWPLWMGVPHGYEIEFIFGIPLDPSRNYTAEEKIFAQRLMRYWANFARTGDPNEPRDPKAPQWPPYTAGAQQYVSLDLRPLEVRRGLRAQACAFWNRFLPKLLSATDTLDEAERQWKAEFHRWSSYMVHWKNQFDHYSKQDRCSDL
SMILES,outcome [1],Potency [2],outcome [3],Potency [4],outcome [5],Potency [6],Potency [7],Potency [8],Potency [9],Potency [10],Potency [11],Potency [12],Potency [13],Potency [14],Potency [15],Potency [16],Potency [17]
CC(C)(C)C(=O)CCl,inactive,inactive,inactive,inactive,inactive,inactive,inactive,inactive,inactive,inactive,inactive,inactive,inactive,inactive,inactive,inactive,
O=[N+]([O-])c1ccc(Cl)c(Cl)c1,inactive,inactive,inactive,inactive,inactive,inactive,inactive,inactive,inactive,inactive,inactive,71.1 µM (active) and inactive,,inactive and 22.4 µM (active),inactive,inactive,inactive
Cc1cccc(C)c1NC(=O)CN1CCCC1=O,inactive,inactive,inactive,inactive,inactive,inactive,inactive,inactive,inactive,inactive,inactive,inactive,inactive,,inactive,inactive,
N#Cc1cccc(C#N)c1,inactive,inactive,inactive,inactive,inactive,inactive,inactive,inactive,inactive,inactive,31.2 µM (active) and inactive,inactive,inactive,,inactive,inactive,
Cl[C@H]1OCCO[C@@H]1Cl,inactive,inactive,inactive,inactive,inactive,inactive,inactive,inactive,inactive,inactive,19.6 µM (active),,inactive,inactive,inactive,inactive,
Cc1cccc(N)c1C,inactive,inactive,inactive,inactive,inactive,inactive,61.1 µM (active),inactive,inactive,inactive,71 µM (active),inactive and 31.7 µM (active),,36.9 µM (active) and 20 µM (active),inactive,36.9 µM (active),inactive
ClC(Cl)c1ccccc1,inactive,inactive,inactive,inactive,inactive,inactive,inactive,inactive,inactive,inactive,,40.6 µM (active) and inactive,inactive,inactive,inactive,inactive,
O=[N+]([O-])c1ccc(Cl)cc1,inactive,inactive,inactive,48.2 µM (active) and inactive,inactive,inactive,inactive,inactive,inactive,inactive,inactive,inactive,inactive,,inactive,inactive,
CSc1nnc(C(C)(C)C)c(=O)n1N,inactive,inactive,inactive,inactive,inactive,inactive,inactive,inactive,inactive,inactive,31.4 µM (active),inactive,inactive,,inactive,inactive,
Cc1ccc(O)c(C)c1,inactive,inactive,inactive,inactive,inactive,inactive,inactive,inactive,inactive,inactive,inactive,inactive,,,inactive,inactive,inactive
O=C(O)Cc1ccccc1,inactive,inactive,inactive,inactive,inactive,inactive,inactive,inactive,inactive,inactive,40 µM (active) and 12.3 µM (active),inactive,inactive,63.4 µM (active) and inactive,inactive,inactive,
CCNc1nc(Cl)nc(NC(C)C)n1,inactive,inactive,inactive,inactive,inactive,inactive,67.8 µM (active) and 61.1 µM (active),inactive,inactive,inactive,inactive,inactive,inactive,24.9 µM (active) and 22.4 µM (active),inactive,inactive,
O=S(=O)(O)OOS(=O)(=O)O,inactive,inactive,inactive,inactive,inactive,inactive,inactive,inactive,inactive,inactive,inactive,inactive,inactive,31.6 µM (active) and inactive,inactive,inactive,
c1ccc2c(c1)CCCC2,inactive,inactive,inactive,inactive,inactive,inactive,inactive,inactive,inactive,inactive,7.25 µM (active) and inactive,inactive,inactive,,inactive,inactive,
